The supplement of paper PMC10849652
Of roughly 7,900 targets only a part is listed; those with a hit were picked by preference. About 0.6% of all pairs of compound and target were hits. Values without a mark were called inactive.

Experiments:
Test in all cases: log2 fold change, soluble protein after heating vs DMSO (PISA); higher = thermal stabilisation; K562 cells, 10 uM, 30 min; active = over 0.2 and 3.5 SD of the protein, either way, in both replicates (recomputed)
[1] = compound: COC1=CC=C(C=C1)CN2C=CC3=C2C=C(C=C3)C(=O)NO
Procedure, shortened: (§1)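 K562 cells at 2×10^6 cells/mL were treated with 10 μM compound for 30 min. Aliquots were heated for 3 min across 48°C-58°C, pooled, and extracted in PBS with 0.5% NP-40 at 4°C; soluble protein was the supernatant after 21,000xg for 90 min. Soluble protein was quantified by TMTpro 16plex LC-MS/MS with channel sums equalised, and reported as log2 fold change in thermal stability against DMSO controls, with values from duplicates.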

[2] = compound: CON(C)C(=O)N1N=C(c2cc(F)ccc2F)S[C@@]1(CCCN)c1ccccc1 [filanesib]
Procedure, shortened: as §1

[3] = compound: CO[C@H]1C[C@@H]2CC[C@@H](C)[C@@](O)(O2)C(=O)C(=O)N2CCCC[C@H]2C(=O)O[C@H]([C@H](C)C[C@@H]2CC[C@H](n3cnnn3)[C@H](OC)C2)CC(=O)[C@H](C)/C=C(\C)[C@@H](O)[C@@H](OC)C(=O)[C@H](C)C[C@H](C)/C=C/C=C/C=C/1C [zotarolimus]
Procedure, shortened: as §1

[4] = compound: COc1cc(C(=O)O)ccc1NC(=O)[C@@H]1N[C@@H](CC(C)(C)C)[C@](C#N)(c2ccc(Cl)cc2F)[C@H]1c1cccc(Cl)c1F [idasanutlin]
Procedure, shortened: as §1

[5] = compound: COc1cc(Nc2ncc3c(n2)-c2ccc(Cl)cc2C(c2c(F)cccc2OC)=NC3)ccc1C(=O)O [alisertib]
Procedure, shortened: as §1

[6] = compound: COc1cc2nc(-c3cc(F)ccc3O)nc(N[C@@H]3CNC[C@H]3C(C)(C)O)c2cc1OC
Procedure, shortened: as §1

[7] = compound: COc1cc2ncnc(Nc3ccc(F)c(Cl)c3)c2cc1OCCCN1CCOCC1 [gefitinib]
Procedure, shortened: as §1

[8] = compound: COc1cccc2cc(-c3nc([C@H]4CC[C@H](C(=O)O)CC4)n4ncnc(N)c34)[nH]c12
Procedure, shortened: as §1

[9] = compound: CS(=O)(=O)CCNCc1ccc(-c2ccc3ncnc(Nc4ccc(OCc5cccc(F)c5)c(Cl)c4)c3c2)o1 [lapatinib]
Procedure, shortened: as §1

[10] = compound: CS(=O)(=O)N1CCN(Cc2cc3nc(-c4cccc5[nH]ncc45)nc(N4CCOCC4)c3s2)CC1 [pictilisib]
Procedure, shortened: as §1

[11] = compound: CS(=O)(=O)c1ccc(-c2cnc(N)c(C(=O)Nc3ccccc3)n2)cc1
Procedure, shortened: as §1

[12] = compound: C[C@@H](Oc1cc(-c2cnn(C3CCNCC3)c2)cnc1N)c1c(Cl)ccc(F)c1Cl [crizotinib]
Procedure, shortened: as §1

[13] = compound: C[C@@H]1COCCN1C2=NC(=NC(=C2)C3(CC3)S(=O)(=O)C)C4=C5C=CNC5=CC=C4
Procedure, shortened: as §1

[14] = compound: C[C@H](C1=CC=C(C=C1)C(=O)NC2=C3C=CNC3=NC=C2)N
Procedure, shortened: as §1

[15] = compound: C[C@H](Nc1ncnc2nc[nH]c12)c1cc2cccc(Cl)c2c(=O)n1-c1ccccc1 [duvelisib]
Procedure, shortened: as §1

[16] = compound: Cc1cc(Nc2cc(CN3CCOCC3)c3nc(C)c(Cc4ccc(Cl)cc4F)n3n2)n[nH]1 [gandotinib]
Procedure, shortened: as §1

[17] = compound: Cc1cc(Nc2cc(N3CCN(C)CC3)nc(Sc3ccc(NC(=O)C4CC4)cc3)n2)n[nH]1 [tozasertib]
Procedure, shortened: as §1

[18] = compound: Cc1cc(SCc2sc(-c3ccc(C(F)(F)F)cc3)nc2C)ccc1OCC(=O)O
Procedure, shortened: as §1

[19] = compound: Cc1ccc(-n2nc(C(C)(C)C)cc2NC(=O)Nc2ccc(OCCN3CCOCC3)c3ccccc23)cc1 [doramapimod]
Procedure, shortened: as §1

[20] = compound: Cc1ccc(C(=O)N(CCCN)[C@@H](c2nc3cc(Cl)ccc3c(=O)n2Cc2ccccc2)C(C)C)cc1 [ispinesib]
Procedure, shortened: as §1

Chain of UniProt Q9BW60 (Q9BW60 whole entry, looked up): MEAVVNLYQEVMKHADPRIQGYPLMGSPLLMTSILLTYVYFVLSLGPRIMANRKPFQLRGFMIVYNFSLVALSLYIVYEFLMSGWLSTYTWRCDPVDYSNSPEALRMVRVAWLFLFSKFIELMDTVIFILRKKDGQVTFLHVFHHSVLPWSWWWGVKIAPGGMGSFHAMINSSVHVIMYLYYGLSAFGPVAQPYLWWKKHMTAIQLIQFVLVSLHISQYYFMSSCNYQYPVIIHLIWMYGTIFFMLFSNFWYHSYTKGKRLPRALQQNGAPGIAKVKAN
Chain of UniProt P53634 (P53634 whole entry, looked up): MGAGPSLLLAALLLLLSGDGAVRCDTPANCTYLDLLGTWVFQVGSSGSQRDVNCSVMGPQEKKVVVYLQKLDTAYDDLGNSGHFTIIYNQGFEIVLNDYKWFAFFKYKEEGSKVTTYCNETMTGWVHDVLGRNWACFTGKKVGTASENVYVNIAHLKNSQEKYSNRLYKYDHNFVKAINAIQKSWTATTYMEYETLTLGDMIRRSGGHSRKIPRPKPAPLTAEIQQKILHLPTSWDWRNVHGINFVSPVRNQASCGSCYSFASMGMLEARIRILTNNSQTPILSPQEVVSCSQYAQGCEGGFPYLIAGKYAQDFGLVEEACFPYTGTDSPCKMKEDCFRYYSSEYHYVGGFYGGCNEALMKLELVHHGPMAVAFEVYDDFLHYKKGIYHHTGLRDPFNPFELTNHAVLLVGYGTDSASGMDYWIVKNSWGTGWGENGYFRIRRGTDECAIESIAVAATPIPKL
Chain of UniProt Q9UBR2 (Q9UBR2 whole entry, looked up): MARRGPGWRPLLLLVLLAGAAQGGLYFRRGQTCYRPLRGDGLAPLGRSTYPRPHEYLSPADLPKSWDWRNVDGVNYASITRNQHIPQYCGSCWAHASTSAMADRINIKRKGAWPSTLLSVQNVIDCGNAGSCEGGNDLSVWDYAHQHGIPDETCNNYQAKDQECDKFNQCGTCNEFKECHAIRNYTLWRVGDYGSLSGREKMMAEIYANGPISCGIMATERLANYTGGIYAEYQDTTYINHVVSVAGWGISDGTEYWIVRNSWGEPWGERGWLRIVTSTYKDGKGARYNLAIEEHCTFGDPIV
Chain of UniProt Q8N6R0 (Q8N6R0 whole entry, looked up): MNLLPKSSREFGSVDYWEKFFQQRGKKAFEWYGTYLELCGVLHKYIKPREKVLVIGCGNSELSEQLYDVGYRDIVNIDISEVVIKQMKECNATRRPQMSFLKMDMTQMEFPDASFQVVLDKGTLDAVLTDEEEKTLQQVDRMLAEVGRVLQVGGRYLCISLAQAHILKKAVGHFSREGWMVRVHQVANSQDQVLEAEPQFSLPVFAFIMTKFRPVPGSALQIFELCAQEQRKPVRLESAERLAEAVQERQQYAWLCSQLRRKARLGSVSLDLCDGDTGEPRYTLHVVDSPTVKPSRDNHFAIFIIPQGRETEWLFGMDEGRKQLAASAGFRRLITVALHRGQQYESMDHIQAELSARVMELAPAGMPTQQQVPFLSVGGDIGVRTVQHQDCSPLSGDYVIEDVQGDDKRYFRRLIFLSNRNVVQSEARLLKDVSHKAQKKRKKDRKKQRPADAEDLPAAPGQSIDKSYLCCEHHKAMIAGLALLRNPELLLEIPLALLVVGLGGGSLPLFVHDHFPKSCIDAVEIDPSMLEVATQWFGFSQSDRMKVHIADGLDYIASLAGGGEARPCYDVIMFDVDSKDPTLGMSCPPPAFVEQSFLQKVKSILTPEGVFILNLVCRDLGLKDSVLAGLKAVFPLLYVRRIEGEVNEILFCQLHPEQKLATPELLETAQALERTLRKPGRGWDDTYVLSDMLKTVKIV
Chain of UniProt Q96E09 (Q96E09 whole entry, looked up): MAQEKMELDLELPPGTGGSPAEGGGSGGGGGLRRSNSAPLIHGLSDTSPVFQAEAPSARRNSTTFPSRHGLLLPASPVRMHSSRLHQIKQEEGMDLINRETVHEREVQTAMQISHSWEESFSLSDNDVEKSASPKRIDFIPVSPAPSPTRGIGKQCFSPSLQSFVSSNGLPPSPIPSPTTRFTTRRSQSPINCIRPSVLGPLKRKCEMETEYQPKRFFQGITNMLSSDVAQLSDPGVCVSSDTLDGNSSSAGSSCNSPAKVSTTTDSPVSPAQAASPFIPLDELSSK
Chain of UniProt Q99615 (Q99615 whole entry, looked up): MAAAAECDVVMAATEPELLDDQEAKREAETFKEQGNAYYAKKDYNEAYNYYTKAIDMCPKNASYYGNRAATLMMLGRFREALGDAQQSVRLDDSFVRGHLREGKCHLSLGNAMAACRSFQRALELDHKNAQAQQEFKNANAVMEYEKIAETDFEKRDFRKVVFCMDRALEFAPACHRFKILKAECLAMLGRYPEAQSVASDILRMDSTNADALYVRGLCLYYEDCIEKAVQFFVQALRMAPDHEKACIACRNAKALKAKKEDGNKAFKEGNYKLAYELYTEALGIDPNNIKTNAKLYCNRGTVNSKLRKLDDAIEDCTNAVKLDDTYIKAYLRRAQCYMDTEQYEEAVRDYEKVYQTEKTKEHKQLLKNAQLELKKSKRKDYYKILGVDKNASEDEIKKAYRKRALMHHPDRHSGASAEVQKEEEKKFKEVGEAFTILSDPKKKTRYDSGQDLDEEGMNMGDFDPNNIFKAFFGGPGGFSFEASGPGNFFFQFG
Chain of UniProt Q9NXF7 (Q9NXF7 whole entry, looked up): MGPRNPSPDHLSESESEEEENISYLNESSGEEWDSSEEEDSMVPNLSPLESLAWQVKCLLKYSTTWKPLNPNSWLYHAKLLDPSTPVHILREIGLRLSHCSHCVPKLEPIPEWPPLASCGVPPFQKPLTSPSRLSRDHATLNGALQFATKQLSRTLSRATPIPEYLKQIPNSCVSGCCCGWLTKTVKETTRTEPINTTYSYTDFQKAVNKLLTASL
Chain of UniProt Q99848 (Q99848 whole entry, looked up): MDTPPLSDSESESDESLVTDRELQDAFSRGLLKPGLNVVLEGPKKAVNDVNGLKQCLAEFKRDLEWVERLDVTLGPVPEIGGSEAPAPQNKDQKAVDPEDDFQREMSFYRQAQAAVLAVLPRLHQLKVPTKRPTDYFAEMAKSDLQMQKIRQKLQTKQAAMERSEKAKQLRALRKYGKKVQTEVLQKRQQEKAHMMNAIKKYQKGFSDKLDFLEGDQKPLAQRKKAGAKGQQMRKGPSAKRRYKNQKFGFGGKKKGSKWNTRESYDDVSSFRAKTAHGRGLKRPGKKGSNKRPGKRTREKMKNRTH
Chain of UniProt Q9Y5Q0 (Q9Y5Q0 whole entry, looked up): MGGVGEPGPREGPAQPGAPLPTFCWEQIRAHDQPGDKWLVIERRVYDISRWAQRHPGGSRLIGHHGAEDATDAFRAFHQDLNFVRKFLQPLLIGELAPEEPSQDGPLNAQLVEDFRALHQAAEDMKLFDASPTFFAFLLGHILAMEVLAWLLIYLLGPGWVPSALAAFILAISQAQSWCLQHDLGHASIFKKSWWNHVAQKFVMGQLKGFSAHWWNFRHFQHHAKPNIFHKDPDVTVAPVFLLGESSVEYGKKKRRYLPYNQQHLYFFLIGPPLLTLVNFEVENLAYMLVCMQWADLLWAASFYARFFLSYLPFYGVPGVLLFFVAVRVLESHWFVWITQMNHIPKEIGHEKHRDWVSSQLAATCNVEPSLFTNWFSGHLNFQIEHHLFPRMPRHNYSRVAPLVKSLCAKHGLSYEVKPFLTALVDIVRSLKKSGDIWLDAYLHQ
Chain of UniProt Q15369 (Q15369 whole entry, looked up): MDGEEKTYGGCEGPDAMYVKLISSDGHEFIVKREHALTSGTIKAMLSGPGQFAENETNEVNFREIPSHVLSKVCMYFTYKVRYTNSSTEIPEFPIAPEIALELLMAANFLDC
Chain of UniProt Q5QP82 (Q5QP82 whole entry, looked up): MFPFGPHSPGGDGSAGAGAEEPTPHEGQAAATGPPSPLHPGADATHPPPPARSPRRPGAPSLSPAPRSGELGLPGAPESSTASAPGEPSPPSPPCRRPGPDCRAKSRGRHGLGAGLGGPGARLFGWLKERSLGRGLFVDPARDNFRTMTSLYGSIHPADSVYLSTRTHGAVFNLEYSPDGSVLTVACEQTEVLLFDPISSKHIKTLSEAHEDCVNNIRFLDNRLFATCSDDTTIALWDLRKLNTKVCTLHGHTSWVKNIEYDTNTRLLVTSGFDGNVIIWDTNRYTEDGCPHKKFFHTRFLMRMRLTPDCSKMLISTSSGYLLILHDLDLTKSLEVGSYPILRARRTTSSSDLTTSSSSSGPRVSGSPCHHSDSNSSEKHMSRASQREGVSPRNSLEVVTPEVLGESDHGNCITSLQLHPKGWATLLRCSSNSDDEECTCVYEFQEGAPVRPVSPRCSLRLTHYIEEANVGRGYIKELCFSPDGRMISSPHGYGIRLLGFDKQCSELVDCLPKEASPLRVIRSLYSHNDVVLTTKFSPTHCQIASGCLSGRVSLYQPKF
Chain of UniProt P24534 (P24534 whole entry, looked up): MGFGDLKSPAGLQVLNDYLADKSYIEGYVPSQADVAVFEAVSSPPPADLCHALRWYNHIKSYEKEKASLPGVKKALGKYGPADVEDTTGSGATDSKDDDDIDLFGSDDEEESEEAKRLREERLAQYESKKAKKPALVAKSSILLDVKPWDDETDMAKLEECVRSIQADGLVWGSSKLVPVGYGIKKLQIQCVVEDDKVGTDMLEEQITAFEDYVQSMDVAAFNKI
Chain of UniProt P50402 (P50402 whole entry, looked up): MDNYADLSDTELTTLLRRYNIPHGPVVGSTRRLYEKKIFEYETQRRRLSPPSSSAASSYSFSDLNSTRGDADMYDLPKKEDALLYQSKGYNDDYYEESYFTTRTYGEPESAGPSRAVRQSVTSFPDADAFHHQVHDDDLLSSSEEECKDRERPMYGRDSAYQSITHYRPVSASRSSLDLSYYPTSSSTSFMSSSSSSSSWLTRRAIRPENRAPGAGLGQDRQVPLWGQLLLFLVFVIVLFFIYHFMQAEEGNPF

| Target | log2 fold change [1] | log2 fold change [2] | log2 fold change [3] | log2 fold change [4] | log2 fold change [5] | log2 fold change [6] | log2 fold change [7] | log2 fold change [8] | log2 fold change [9] | log2 fold change [10] | log2 fold change [11] | log2 fold change [12] | log2 fold change [13] | log2 fold change [14] | log2 fold change [15] | log2 fold change [16] | log2 fold change [17] | log2 fold change [18] | log2 fold change [19] | log2 fold change [20] |
| --- | --- | --- | --- | --- | --- | --- | --- | --- | --- | --- | --- | --- | --- | --- | --- | --- | --- | --- | --- | --- |
| DCAF10 (UniProt Q5QP82) | -0.047 | 0.016 | -0.01 | 0.002 | 0.09 | 0.076 | -0.051 | -0.067 | -0.081 | 0.032 | 0.036 | 0.007 | 0.037 | 0.017 | -0.046 | -0.15 | 0.007 | -0.098 | 0.055 | -0.059 |
| ELOVL1 (UniProt Q9BW60) | -0.103 | -0.139 | -0.051 | -0.051 | 0.032 | -0.084 | -0.087 | 0.032 | -0.078 | -0.046 | 0.082 | -0.182 | -0.065 | -0.14 | 0.124 | -0.206 | -0.003 | 0.078 | -0.082 | -0.297 |
| FADS3 (UniProt Q9Y5Q0) | -0.067 | -0.151 | -0.062 | 0.007 | 0.005 | -0.036 | 0.04 | 0.168 | 0.097 | 0.168 | 0.042 | -0.237 | 0.198 | 0.055 | 0.079 | -0.058 | -0.042 | 0.073 | -0.013 | -0.311 (active) |
| EEF1AKNMT (UniProt Q8N6R0) | -0.256 | -0.052 | 0.096 | 0.013 | -0.035 | 0.037 | 0.065 | -0.037 | -0.014 | 0 | -0.011 | -0.059 | 0.006 | 0.111 | -0.047 | -0.09 | 0.071 | 0.153 | 0.077 | -0.072 |
| F5 (UniProt P12259) | -0.032 | -0.05 | -0.051 | 0.613 (active) | -0.074 | -0.089 | 0.026 | 0.059 | 0.034 | 0.074 | 0.081 | 0.257 | -0.064 | 0.057 | -0.036 | 0.023 | 0.004 | 0.223 | 0.019 | 0.055 |
| DDX5 (UniProt P17844) | 0.118 | 0.013 | 0.062 | 0.024 | 0.006 | 0.088 | 0.031 | 0.004 | 0.02 | 0.097 | 0.035 | -0.16 | 0.135 | 0.125 | 0.041 | -0.016 | 0.012 | 0.165 | -0.044 | 0.052 |
| ELOC (UniProt Q15369) | 0.007 | 0.04 | 0.096 | -0.009 | -0.009 | 0.033 | -0.006 | 0.011 | -0.002 | 0.105 | 0.038 | 0.074 | 0.279 (active) | -0.07 | 0.137 | -0.001 | 0.06 | -0.015 | 0.012 | 0.134 |
| EEF1B2 (UniProt P24534) | 0.033 | 0.031 | 0.035 | 0.007 | 0.023 | 0.03 | 0.024 | -0.061 | -0.029 | 0.014 | 0.003 | -0.018 | -0.073 | 0.092 | 0.04 | -0.043 | 0.052 | 0.013 | -0.065 | -0.024 |
| DNAJC7 (UniProt Q99615) | 0.037 | -0.025 | 0.07 | -0.043 | -0.044 | -0.031 | 0.068 | -0.031 | 0 | 0.014 | 0.027 | -0.014 | 0.048 | -0.028 | 0.019 | -0.088 | -0.021 | 0.095 | -0.057 | 0.001 |
| CTSC (UniProt P53634) | 0.019 | -0.065 | 0.001 | -0.024 | 0.021 | -0.04 | 0.036 | 0.026 | -0.031 | 0.083 | 0.042 | -0.037 | -0.015 | -0.062 | 0.018 | 0 | 0.063 | -0.047 | 0.013 | -0.057 |
| CTSZ (UniProt Q9UBR2) | 0.073 | -0.05 | 0.011 | -0.019 | -0.079 | -0.172 | 0.035 | 0.07 | 0.015 | 0.176 | -0.001 | -0.007 | 0.021 | -0.033 | -0.037 | 0.03 | -0.015 | -0.037 | 0.05 | -0.481 (active) |
| CTSA (UniProt P10619) | 0.01 | -0.111 | -0.024 | 0.015 | 0.029 | 0.023 | 0.1 | 0.065 | 0.045 | 0.038 | 0.032 | -0.563 (active) | 0.002 | -0.036 | -0.039 | 0.043 | 0.011 | 0.003 | 0.009 | -0.237 (active) |
| FAM122A (UniProt Q96E09) | -0.05 | -0.004 | -0.038 | 0.017 | -0.068 | -0.053 | 0.019 | 0.005 | 0.018 | 0.092 | 0.077 | -0.032 | -0.267 | -0.042 | 0.059 | -0.015 | 0.038 | -0.015 | 0.014 | 0 |
| DCAF16 (UniProt Q9NXF7) | 0.065 | 0.077 | 0.035 | 0.037 | -0.07 | 0.021 | 0.022 | 0 | -0.168 | 0.132 | 0.058 | 0.001 | 0.176 | -0.103 | 0.054 | 0.069 | 0.079 | 0.17 | -0.005 | 0.036 |
| EMD (UniProt P50402) | -0.049 | -0.013 | 0.007 | 0.037 | -0.08 | -0.031 | -0.053 | 0.074 | -0.025 | 0.093 | 0.042 | -0.215 (active) | 0.019 | 0.018 | -0.033 | -0.047 | -0.049 | 0.015 | 0.018 | -0.092 |
| EBNA1BP2 (UniProt Q99848) | -0.054 | 0.686 | 0.069 | 0.283 | -0.172 | -0.095 | -0.01 | -0.216 | 0.153 | -0.069 | -0.013 | -0.025 | -0.236 | 0.394 | -0.138 | 0.104 | 0.191 | 0.025 | 0.282 | 0.21 |
